Measurements taken from PubChem BioAssay (EPA / NIEHS).
Results filed as inconclusive are left out. Calls of active or inactive are those of the source. The calls were made as follows: active = hit-call score of the fitted dose curve at least 0.9, where 1 is the maximum; inconclusive = response in the unintended direction; inactive = score below 0.9.

Assay: ACEA_AR_agonist_AUC_viability: ACEA Biosciences xCELLigence Real-Time Cell Analysis on Androgen Receptor Agonism for Viability (AID 2283775);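 as to AC50: viability read 80 hours after compound addition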
Method in brief: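 Viability endpoint from xCELLigence impedance in 22Rv1 prostate cells at 80 h. Eight-point series, 100 uM maximum final.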

Row | SMILES | outcome | AC50
1 | CC(C)(C)N(NC(=O)c1ccc(Cl)cc1)C(=O)c1ccccc1 | inactive | –
2 | O=C(O)C1C(C(=O)O)C2(Cl)C(Cl)=C(Cl)C1(Cl)C2(Cl)Cl (configuration not stated) | inactive | –
3 | CCCCN(CC)C(=O)SCCC | inactive | –
4 | c1cc2c3c(cccc3c1)CC2 | inactive | –
5 | CCNc1nc(Cl)nc(NC(C)(C)C)n1 | inactive | –
6 | CCC(C)(C)c1ccc(O)cc1 | – | 67 µM (active)
7 | [N-]=[N+]=[N-] | inactive | –
8 | CCC1(c2ccccc2)C(=O)N=C(O)NC1=O (configuration not stated) | inactive | –
9 | CCCCC(CC)COP(=O)(Oc1ccccc1)Oc1ccccc1 (configuration not stated) | inactive | –
10 | CO/N=C(/C(=O)OC)c1ccccc1COc1ccccc1C | inactive | –
11 | CC1(C)CN=C(NN=C(/C=C/c2ccc(C(F)(F)F)cc2)/C=C/c2ccc(C(F)(F)F)cc2)NC1 | – | 12.6 µM (active)
12 | O=C(CBr)OCc1ccccc1 | inactive | –
